Experimental data published in PubChem BioAssay (EPA / NIEHS).
Inconclusive results are not listed. Activity calls are given as the source filed them. The calls were made as follows: active = hit-call score of the fitted dose curve at least 0.9, where 1 is the maximum; inconclusive = response in the unintended direction; inactive = score below 0.9.

Experiments:
[1] = TOX21_p53_BLA_p2_viability: Viability Assessment in the Tox21 HCT-116 p53 Agonism Beta-lactamase Assay, Phase 2 (AID 2283591);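 also: actives lower the ATP signal meaning cytotoxicity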
In short: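 HCT116 p53-bla cells, 4000/well, dosed after 5 h plating (217-fold dilution of DMSO stocks) and incubated 16 h at 37C. Viability taken as cellular ATP by CellTiter-Glo luminescence after 30 min RT; signal loss marks cytotoxicity.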

[2] = target: Cellular tumor antigen p53 (Homo sapiens) (UniProt P04637); assay: TOX21_p53_BLA_p3_ratio: Tox21 HCT-116 p53 Agonism Beta-lactamase Assay, Ratio, Phase 3 (AID 2283596)
In short: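 Cells were seeded at 4000/well, rested 5 h at 37C, then dosed with DMSO compound solutions (217-fold dilution) for 16 h. CCF4-AM substrate was loaded for 2 h at room temperature, and the 460/530 nm emission ratio was fitted for gain of signal versus DMSO.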

[3] = TOX21_p53_BLA_p4_viability: Viability Assessment in the Tox21 HCT-116 p53 Agonism Beta-lactamase Assay, Phase 4 (AID 2283597);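 also: hits lower the luminescence signal meaning cytotoxicity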
In short: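 ATP content by CellTiter-Glo luminescence, 30 min RT, read after the beta-lactamase ratio step. Cells: HCT116, 4000/well, compound added after 5 h, exposure 16 h at 37C. Signal loss = reduced viability.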

[4] = target: Cellular tumor antigen p53 (Homo sapiens) (UniProt P04637); assay: TOX21_p53_BLA_p5_ratio: Tox21 HCT-116 p53 Agonism Beta-lactamase Assay, Ratio, Phase 5 (AID 2283599)
In short: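 HCT-116 p53-bla cells (4000/well) plated 5 h, dosed with compound (217-fold DMSO dilution) for 16 h at 37 C; CCF4-AM substrate 2 h at room temperature. Activity is the 460/530 nm emission ratio (405 nm excitation), fitted in gain-of-signal direction versus DMSO.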

[5] = target: Cellular tumor antigen p53 (Homo sapiens) (UniProt P04637); assay: TOX21_p53_BLA_p4_ratio: Tox21 HCT-116 p53 Agonism Beta-lactamase Assay, Ratio, Phase 4 (AID 2283601)
In short: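 HCT-116 p53 beta-lactamase reporter cells (4000/well) preincubated 5 h, then compound (217-fold dilution of DMSO stock) for 16 h at 37C. CCF4-AM substrate added 2 h at room temperature; 460/530 nm emission ratio fitted upward versus DMSO.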

Measured: outcome

Sequence of Cellular tumor antigen p53 (Homo sapiens) (P04637 whole entry, looked up): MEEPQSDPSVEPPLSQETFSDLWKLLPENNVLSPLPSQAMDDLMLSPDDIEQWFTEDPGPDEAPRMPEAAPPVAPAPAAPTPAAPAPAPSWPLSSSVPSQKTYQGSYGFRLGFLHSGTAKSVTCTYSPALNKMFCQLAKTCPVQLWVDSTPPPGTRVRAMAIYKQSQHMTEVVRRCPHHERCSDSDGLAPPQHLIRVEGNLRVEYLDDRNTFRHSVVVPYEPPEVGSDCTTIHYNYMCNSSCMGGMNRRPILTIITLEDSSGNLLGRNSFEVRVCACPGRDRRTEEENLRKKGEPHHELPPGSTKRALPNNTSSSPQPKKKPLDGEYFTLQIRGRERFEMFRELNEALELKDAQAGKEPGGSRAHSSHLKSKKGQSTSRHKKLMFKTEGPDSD

Cc1nnc2n1-c1ccc(Cl)cc1C(c1ccccc1)=NC2
inactive: all assays above
